Assay results as given in PubChem BioAssay AID504332 (National Center for Advancing Translational Sciences (NCATS), 2011).
Hit rate of the full screen: of about 350,000 compounds, about 31,000 (8.9%) were called active. Inconclusive results (about 15%) are left out. The call rests on the fitted dose curve; in most records, active means well fitted inhibition curve with a large enough effect; inconclusive means small, poorly fitted or top-dose-only effect; inactive means no such curve, though single readings can be large or run the other way. This excerpt belongs to a sample that is enriched for actives.

target: Histone-lysine N-methyltransferase EHMT2 (Homo sapiens) (UniProt Q96KQ7); experiment: qHTS Assay for Inhibitors of Histone Lysine Methyltransferase G9a; conditions: G9a H3K9 monomethylation, AlphaScreen, 2 h; series mostly up to 59 µM; activity, negative = inhibition: at the top concentration; further: nearly all actives have a fitted effect of over 75% in size
Sequence (Q96KQ7 913-1193 limits assumed): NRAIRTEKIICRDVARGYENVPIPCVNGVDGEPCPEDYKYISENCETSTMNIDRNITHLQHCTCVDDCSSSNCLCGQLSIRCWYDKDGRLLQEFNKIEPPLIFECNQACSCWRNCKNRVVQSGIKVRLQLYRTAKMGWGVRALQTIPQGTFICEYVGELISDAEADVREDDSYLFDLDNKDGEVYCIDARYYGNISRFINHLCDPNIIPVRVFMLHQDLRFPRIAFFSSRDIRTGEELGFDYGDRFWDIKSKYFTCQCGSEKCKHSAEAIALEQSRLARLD
How it was run: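 Readings reflect AlphaScreen signal from monomethyl-H3K9 antibody detection. HMT at 20 nM; substrate b-H3K9 500 nM; cofactor SAM 20 uM; 2 h RT reaction; compounds tested as titrations in qHTS with 15 min preincubation.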
On the % scale 0 is the no-effect control and ±100 the full control effect; potency means the concentration at half of the fitted maximal effect.

Structure (SMILES) | Potency | activity, negative = inhibition
Cc1ccc(/C=N/NC(=O)CSc2nc3ccccc3o2)cc1 |  | 11.8% (inactive)
O=C(Cn1ccc2cc(S(=O)(=O)N3CCCC3)ccc21)NCc1ccccc1 |  | 10.8% [at 102 µM] (inactive)
O=C(Cc1cccs1)Nc1cccc(-c2nc3ccccc3[nH]2)c1 |  | -2.95% (inactive)
Cc1ccc(C)c(NC(=S)NNC(=S)Nc2ccc(C(C)C)cc2)c1 | 31.6 µM (active) | 
c1ccc(-n2nc3ccccc3n2)cc1 |  | 3.29% (inactive)
CN1CCN(CCCCOc2cccc3ccccc23)CC1 |  | 26.3% [at 2.33 µM] (inactive)
CSc1nc(Nc2ccc(F)cc2)cc(-c2ccccc2)n1 |  | 18.2% (inactive)
Cc1ccc2oc3c(c(=O)c2c1)C(c1ccc([N+](=O)[O-])cc1)N(CCCN1CCOCC1)C3=O (configuration not stated) |  | -4.28% (inactive)
CCOC(=O)c1cccc(NC(=O)C(Cc2ccccc2)NS(=O)(=O)c2cccc3nsnc23)c1 (configuration not stated) |  | -35.5% (inactive)
CCc1cc(=O)oc2c(C)c(OCC(=O)NCCN3CCOCC3)ccc12 |  | -1.68% [at 102 µM] (inactive)
COc1ccc(-c2ccc(CCC(=O)O)n2-c2ccc(O)cc2)cc1 | 31.6 µM (active) | 
Cc1cc(C)cc(NS(=O)(=O)Cc2ccccc2)c1 |  | 6.04% [at 102 µM] (inactive)
COc1ccc(OC)c(Nc2nc(-c3ccc(O)c(O)c3)cs2)c1 | 3.98 µM (active) | 
C#CCOCCOCCOCCNc1nc(N2CCN(C(=O)[C@H](C(C)C)n3cc(CCO)nn3)CC2)nc(N2CCN(C(=O)[C@H](C(C)C)n3cc(CCO)nn3)CC2)n1 | 44.7 µM (active) | 
CCOC(=O)C1CCN(C(=O)Cc2c(C(=O)O)[nH]c3ccccc23)CC1 |  | 16% [at 2.33 µM] (inactive)
CC(C)(C)NS(=O)(=O)c1ccc(NC(=O)C2CCCO2)cc1 (configuration not stated) |  | 51.9% [at 102 µM] (inactive)
Cc1cccc(NC(=O)CSc2nnc(NC(=O)CN3CCOCC3)s2)c1 | 7.08 µM (active) | 
O=C1CN(C(=O)Nc2ccccc2C(F)(F)F)C(c2ccccc2)c2c(sc3c2CCCC3)N1 (configuration not stated) |  | -25.3% (inactive)
COc1cccc(-n2ccn(CC(=O)NCc3ccc(C)cc3)c(=O)c2=O)c1 |  | 0.48% (inactive)
CCOC(=O)c1c(NC(C)=O)c2c3c(sc2n1Cc1c(C)cc(C)cc1C)CCCC3 |  | -2.13% (inactive)
O=C(Cc1ccccc1)NNC1CC(=O)N(c2ccc(Br)cc2)C1=O (configuration not stated) |  | 17.2% (inactive)
COc1ccc(NC(=O)CN(C)C(=O)/C=C/c2cn(Cc3ccccc3)nc2-c2cccnc2)cc1 | 7.94 µM (active) | 
O=C(CCCn1c(=O)c2cccn2c2cccnc21)NCc1ccc(F)cc1 |  | 5.33% (inactive)
COC(=O)c1ccc(COc2cc([N+](=O)[O-])cc3cccnc23)cc1 |  | -18.3% [at 102 µM] (inactive)
Cc1ccc(Cc2nc3ccccc3nc2SCC(=O)Nc2cccc(C(F)(F)F)c2)cc1 |  | -0.77% (inactive)

Structure (SMILES) | Potency | activity, negative = inhibition
COc1ccc(C(=O)NC2CCN(C(=O)Nc3ccc(F)cc3)CC2)cc1 |  | 10.1% [at 102 µM] (inactive)
CC(C)CC(=O)NCC(c1ccc2c(c1)OCO2)N1CCN(c2ccc(F)cc2)CC1 (configuration not stated) |  | 2.2% (inactive)
CCN1CCN(CCCCOc2ccccc2F)CC1 | 10 µM (active) | 
OCc1cnc(SCc2ccc(F)cc2)n1Cc1ccc(F)cc1 |  | 24.9% (inactive)
CCOc1cc(-c2nnc(SCC(=O)NC3CCCC3)nc2-c2ccc(OC)c(OCC)c2)ccc1OC | 11.2 µM (active) | 
Cc1cccc(N2CCN(c3c(CN4CCCC4)c(=O)oc4ccccc34)CC2)c1C |  | -1.43% (inactive)
COc1ccccc1/C=C/C(=O)OCC(=O)NC1CCCCCC1 |  | 25.2% [at 2.33 µM] (inactive)
CCNC(=O)Cn1nc(C)n2c(cc3c(OC)cccc32)c1=O |  | 11.3% (inactive)
C=CCC1(C#N)C(=S)NC(C)=C(C(=O)OCC)C1c1ccccc1 (configuration not stated) |  | 1.33% [at 102 µM] (inactive)
O=C(O)c1ccc(NS(=O)(=O)c2ccc3c(c2)C(=O)c2cc(S(=O)(=O)Nc4ccc(C(=O)O)cc4)ccc2-3)cc1 | 50.1 µM (active) | 
Cc1ccc(-n2c(SCC(=O)N3CCC(C(=O)O)CC3)nc3ccccc3c2=O)cc1C |  | -50.2% [at 102 µM] (inactive)
Cc1ccccc1N1CC(C(=O)Nc2ccc(S(=O)(=O)N3CCCC3)cc2)CC1=O (configuration not stated) |  | 20.1% [at 2.33 µM] (inactive)
COc1ccc(-c2nc3ccc(C(=O)NCc4ccc(C)cc4)cc3nc2-c2ccc(OC)cc2)cc1 |  | 23.6% (inactive)
O=c1[nH]oc(O)c1-c1ncc(C(F)(F)F)cc1Cl | 44.7 µM (active) | 
COc1ccc(/C=N/OCc2ccccc2C#N)c(OC)c1 |  | 30% [at 102 µM] (inactive)
CN(C)c1ccc(C(CC(=O)O)C(=O)O)cc1 (configuration not stated) | 56.2 µM (active) | 
Cc1c(CNC(C)c2ccccc2)c(C(=O)O)c(C)n1Cc1c(F)cccc1Cl (configuration not stated) |  | -5.36% (inactive)
CCC(=O)c1ccc(OCC(=O)N(CC)CC2COc3ccccc3O2)cc1 (configuration not stated) |  | 1.74% [at 102 µM] (inactive)
CC(=O)N[C@@H](C)C(=O)N1CCC(n2nccc2NC(=O)CCCc2ccccc2)CC1 |  | 16.2% [at 102 µM] (inactive)
Cc1ccc(C)c(N2CCN(C(=O)C3CCC(CNS(=O)(=O)c4cccs4)CC3)CC2)c1 (configuration not stated) |  | -7.4% (inactive)
CSCCC(NC(=O)COc1ccccc1)C(=O)OCCOc1ccc(F)cc1 (configuration not stated) |  | -5.75% [at 102 µM] (inactive)
Cc1ccc(-c2nc(CS(=O)(=O)CC(=O)NCc3ccccc3Cl)c(C)o2)cc1 |  | -6.32% (inactive)
Cc1cccc(NC(=O)CSc2nc3c(oc4ccccc43)c(=O)n2-c2ccc(F)cc2)c1 |  | 4.81% (inactive)
COC(=O)c1ccc(NC(=O)CCc2c(C)nc3c(c(C)nn3-c3ccc(C)cc3)c2C)cc1 |  | -1.18% (inactive)
COc1cc(C(=O)NCC(=O)NCCSc2ccc(Br)cc2)cc(OC)c1OC |  | 10% [at 0.501 µM] (inactive)

Structure (SMILES) | Potency | activity, negative = inhibition
CCC1OC(c2ccc([N+](=O)[O-])cc2)=Nc2ccccc21 (configuration not stated) | 44.7 µM (active) | 
CCCc1nn2c(=O)cc(COC(=O)c3ccc(NC(=O)COc4ccc(F)cc4)cc3)nc2s1 |  | 11.8% (inactive)
COc1ccc(C(=O)N2CCN(c3ccc(C(C)=O)cc3F)CC2)cc1S(=O)(=O)NC1CC1 |  | 15.5% [at 2.33 µM] (inactive)
Cc1ccc(S(=O)(=O)Nc2nc(CN3CCOCC3)nc3sc(C)c(C)c23)cc1 |  | 19.1% [at 2.33 µM] (inactive)
O=C(c1ccco1)N1CCC2(CC1)CN(c1ncccn1)C2 |  | 6.99% [at 12.7 µM] (inactive)
Cn1c(=O)c2cn(-c3cccc4ccccc34)cc2n(C)c1=O |  | 5.87% [at 2.33 µM] (inactive)
COc1cc(C(=O)OCc2ccc([N+](=O)[O-])cc2)cc(OC)c1OC |  | 14.7% [at 102 µM] (inactive)
CC1=C(C(=O)OCc2ccc(C)cc2)C(c2c(Cl)cccc2Cl)CC(=O)N1 (configuration not stated) |  | 7.19% (inactive)
CCN(C(=O)c1sc2cc(OC)ccc2c1Cl)c1ccccc1 |  | 52.3% (inactive)
COc1ccc(C)cc1-n1nnnc1SCc1nc2ccccc2c(=O)[nH]1 |  | -44% [at 102 µM] (inactive)
COc1ccc(NC(=O)c2cn(-c3ccccc3)nc2SC)cc1 | 39.8 µM (active) | 
CC(C)c1ccc2oc(=O)cc(CN3CCN(Cc4ccccc4)CC3)c2c1 | 50.1 µM (active) | 
CC(=O)N1c2ccc(S(=O)(=O)N3CCCC(C(=O)Nc4cccc(F)c4)C3)cc2CC1C (configuration not stated) |  | -7.59% [at 12.7 µM] (inactive)
CN(C)S(=O)(=O)N1CCC(Oc2cccc(C(=O)NCCCC3CCCC3)c2)CC1 |  | 69.6% [at 102 µM] (inactive)
COc1ccc(Nc2ncnc3ccc(Br)cc23)c(OC)c1 |  | 29.9% [at 102 µM] (inactive)
Cc1cccc(NC(=O)Cn2c(C(F)(F)F)nc3ccccc32)c1C |  | 4.54% (inactive)
Cc1ccc(F)cc1NC(=O)c1ccc2c(c1)OCO2 |  | -5.61% [at 12.7 µM] (inactive)
COc1ccc(CN2C(=O)C(NC(=O)c3cccc(C)c3)(C(F)(F)F)N=C2c2ccccc2)cc1 (configuration not stated) |  | 5.18% (inactive)
CCCCn1c(N)c(N(CC(C)C)C(=O)c2ccc(Br)o2)c(=O)[nH]c1=O |  | -3.52% [at 102 µM] (inactive)
O=C(c1ccc(Br)cc1)N(Cc1cccs1)c1ccc(F)cc1 |  | 65% (inactive)
CC(=O)NNc1cc(=O)c2c(=O)n(C)c(=O)n(C)c2[nH]1 |  | 23.3% (inactive)
CCC(=O)Nc1nnc(S(=O)(=O)N(CC(C)C)c2ccccc2)s1 |  | 25.7% [at 102 µM] (inactive)
O=C(NCCc1c[nH]c2ccccc12)c1cccc(Br)c1 |  | 0.2% [at 2.33 µM] (inactive)
COc1ccc(-c2nn3c(-c4ccc(OC)cc4)nnc3c3ccccc23)cc1 |  | 16.8% (inactive)
CN(C(=O)c1ccno1)c1nnc(-c2cccnc2)s1 |  | 19.5% (inactive)

Structure (SMILES) | Potency | activity, negative = inhibition
COCCNC(=S)N/N=C/c1c(C)[nH]c2ccccc12 |  | -8.34% (inactive)
CCOc1ccc(-c2cc3nc(C4CCN(C(=O)OC(C)(C)C)CC4)c(C(=O)Nc4cccc(CC)c4)cn3n2)cc1 |  | -6.19% (inactive)
Cc1c(C)n(Cc2ccc(Cl)cc2)c2ccc(C(=O)NCCCN3CCOCC3)cc12 | 44.7 µM (active) | 
O=C(Nc1ccc2c(c1)OCCO2)c1ccc(Cl)c(S(=O)(=O)N2CCCCC2)c1 |  | -22.9% [at 12.7 µM] (inactive)
CC(C)(C)c1ccc(C(=O)NCCC(=O)NCc2ccco2)cc1 | 44.7 µM (active) | 
COc1ccc(-c2nn3c(=O)cc(CN4CCN(C(=O)c5ccc(OC)c(OC)c5)CC4)nc3s2)cc1 |  | 12.8% (inactive)
O=C(Cc1ccccc1)Nc1ccc(C(=O)Nc2ccccc2C(=O)O)cc1 |  | 21.8% [at 102 µM] (inactive)
CC(C)CCN1NC2(CCC(C)CC2)NC1=S (configuration not stated) | 11.2 µM (active) | 
COc1cc(NS(=O)(=O)c2ccc(NC(=O)c3ccc([N+](=O)[O-])cc3)cc2)ncn1 |  | 0.812% [at 102 µM] (inactive)
COc1cccc(C2/C(=C(/O)c3ccncc3)C(=O)C(=O)N2CCCN(C)C)c1 (configuration not stated) |  | -30.1% [at 102 µM] (inactive)
Cc1csc2nc(COC(=O)c3ccccc3NC(=O)c3ccccc3Cl)cc(=O)n12 |  | 6.79% (inactive)
Cc1c(CN2CCCCC2)c(O)n(CCO)c(=O)c1C#N | 50.1 µM (active) | 
C=CCn1c2ccccc2c2nnc(SC(CC)C(=O)Nc3nc(C)c(C(=O)OCC)s3)nc21 (configuration not stated) |  | 6.8% [at 102 µM] (inactive)
COc1cc(/C=C(\C#N)c2nc3ccccc3[nH]2)ccc1O | 39.8 µM (active) | 
O=C1CCN(CCCc2ccccc2)CCN1CCO |  | -2.88% [at 102 µM] (inactive)
Cc1cccc(-c2oc3ccc(-c4ccc5c(c4)OCO5)cc3c2C#Cc2cncn2C)c1 |  | 7.97% [at 0.501 µM] (inactive)
Cc1ccc(S(=O)(=O)NCCN2CCOCC2)cc1C |  | -19.4% [at 12.7 µM] (inactive)
O=C1C=C(c2cccc(Cl)c2O)C[C@@H](c2ccc(F)cc2)C1 |  | 4.95% [at 0.501 µM] (inactive)
O=C(Cn1c(-c2cccs2)cc2ccccc21)NCCc1ccc(Cl)cc1 |  | 8.69% (inactive)
CCN(CC)c1cc(NC2CCCCC2)c2c3c(onc13)-c1ccccc1C2=O | 7.08 µM (active) | 
NCCCC[C@@H]1NC(=O)[C@H](CCC(=O)O)NC(=O)c2cc([N+](=O)[O-])cc(I)c2NCC[C@@H](C(N)=O)NC1=O | 14.1 µM (active) | 
O=C(CCn1c(=O)c2sccc2n(Cc2ccc(F)cc2)c1=O)NCc1ccc2c(c1)OCO2 |  | -1.21% (inactive)
